Measurements taken from PubChem BioAssay (EPA / NIEHS).
Results filed as inconclusive are left out. Calls of active or inactive are those of the source. How the source made its calls: active means hit-call score of the fitted dose curve at least 0.9, where 1 is the maximum; inconclusive means response in the unintended direction; inactive means score below 0.9.

target: Nuclear receptor subfamily 4 group A member 2 (Homo sapiens) (UniProt P43354); assay: ATG_NURR1_TRANS: Attagene TRANS-FACTORIAL HepG2 Assay for human Nuclear Receptor Related Protein 1 (NURR1) (AID 2282985); conditions: HepG2 Attagene TRANS reporter, mRNA readout
Procedure: ATG_TRANS is a cell-based, multiplexed-readout assay that uses HepG2, a human liver cell line, with measurements taken at 24 hours after chemical dosing in a 24-well plate.ATG_NURR1_TRANS is one of 30 assay component(s) measured or calculated from the ATG_TRANS assay. It is designed to make measurements of mRNA induction, a form of inducible reporter, as detected with fluorescence intensity signals by Reverse transcription polymerase chain reaction (RT-PCR) and Capillary electrophoresis technology.Data from the assay component ATG_NURR1_TRANS was analyzed into 1 assay endpoint. This assay endpoint, ATG_NURR1_TRANS, was analyzed in the positive analysis fitting direction relative to DMSO as the negative control and baseline of activity. Using a type of inducible reporter, measures of mRNA for gain-of-signal activity can be used to understand the reporter gene at the transcription factor-level as they relate to the gene NR4A2. Furthermore, this assay endpoint can be referred to as a primary readout, because this assay has produced multiple assay endpoints where this one serves a reporter gene function. To generalize the intended target to other relatable targets, this assay endpoint is annotated to the nuclear receptor intended target family, where the subfamily is orphan.
Human liver HepG2 cells are transiently transfected with multiple reporter transcription units (MRTUs) in 6-well plates using FuGene 6 reagent (Roche; 3 ml FuGene/1 mg DNA). The MRTU constructs are regulated by a cis-regulating element (promoter). […] A major difference between the CIS and TRANS system is that in CIS activities of endogenous TFs are measured, whereas the TRANS assay evaluates changes in activities of exogenous, chimeric NR-Gal4 proteins. […] At the end of 24 hour incubation, total RNA was isolated using TriZol reagent (Invitrogen). The isolated RNA is then reverse-transcribed using oligo(dT) primer and Mo-MLV reverse transcriptase (Invitrogen) with DNAse I (Ambion) treatment for 30 min. The one-tenth of the produced cDNA was amplified by PCR using Taq DNA polymerase (Invitrogen) and two reporter sequence-specific primers. The PCR products were fluorescently labeled by primer extension with 6-arboxyfluorescein (6-FAM) 5'-labeled reporter sequence-specific primer (2 min at 95 C, 20 s at 68 C and 10 min at 72 C) and these products were digested with 5U of HpaI (New England Biolabs) for 2h at 37 C. The fragments were purified using Qiaquick PCR columns (Qiagen), analyzed on an ABI 3130xL genetic analyzer (Applied Biosystems) with peak positions identified by using a set of X-rhodamine (ROX)-labeled MapMarker1000 molecular weight standards (BioVentures). The raw capillary electrophoresis data was processed using Attagraph software (Attagene).

Chain of Nuclear receptor subfamily 4 group A member 2 (Homo sapiens) (P43354 whole entry, looked up): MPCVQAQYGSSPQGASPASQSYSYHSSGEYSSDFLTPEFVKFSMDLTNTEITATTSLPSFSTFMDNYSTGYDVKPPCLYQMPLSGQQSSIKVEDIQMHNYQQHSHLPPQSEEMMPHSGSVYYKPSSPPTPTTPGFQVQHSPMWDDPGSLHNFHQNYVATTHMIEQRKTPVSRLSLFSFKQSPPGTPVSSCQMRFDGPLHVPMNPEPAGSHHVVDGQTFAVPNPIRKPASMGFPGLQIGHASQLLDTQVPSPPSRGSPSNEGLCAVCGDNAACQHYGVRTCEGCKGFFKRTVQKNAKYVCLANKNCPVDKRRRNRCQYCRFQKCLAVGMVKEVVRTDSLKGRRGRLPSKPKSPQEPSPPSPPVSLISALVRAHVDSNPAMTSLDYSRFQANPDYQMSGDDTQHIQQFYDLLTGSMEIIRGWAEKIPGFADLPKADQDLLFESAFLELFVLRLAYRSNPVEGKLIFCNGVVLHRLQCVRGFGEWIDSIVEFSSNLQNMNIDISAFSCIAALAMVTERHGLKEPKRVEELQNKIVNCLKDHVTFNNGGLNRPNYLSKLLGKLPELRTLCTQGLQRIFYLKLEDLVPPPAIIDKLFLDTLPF

AC50, active:
CCCCCCCCCCCSCC(=O)O 23 µM
CCC(=O)Oc1ccc(/C(CC)=C(\CC)c2ccc(OC(=O)CC)cc2)cc1 26.1 µM
Cc1c(C)c([N+](=O)[O-])c(C(C)(C)C)c([N+](=O)[O-])c1C 9.67 µM
C=CCOc1c(Br)cc(Br)cc1Br 43.4 µM
CCC(Cc1ccccc1)(C(=O)c1ccc(N2CCOCC2)cc1)N(C)C (stereo not given) 41 µM

outcome, inactive:
CC=CC(F)(F)C(F)(F)C(F)(F)F
O=C(c1ccc(O)cc1)c1ccc(O)cc1O
CCCC(C)CCC(C)=O (stereo not given)
O=C(c1ccccc1)c1ccc(O)c(O)c1O
O=C(/C=C/C=C/c1ccc2c(c1)OCO2)N1CCCCC1
O=[N+]([O-])c1ccc(CO)cc1
CC(=O)OC1C2(C)CCC(C2)C1(C)C (stereo not given)
NC(=O)N=NC(N)=O
O=C1c2cccc(O)c2C(=O)c2c(O)cc(CO)cc21
CC(C)=CCCC(C)C=O (stereo not given)
C=C(C)C(=O)OCCO
Nc1ccc(Cl)cc1Cl
O=C1CCCC1
O=C1CCCCCN1SSN1CCCCCC1=O
CCCCCCCCCCCCCCCC(=O)OCC
CCCCCCCCC(=O)OCC
CC(C)(C)C(=O)CCc1ccc(Cl)cc1
O=C1c2ccccc2C(=O)C1c1nc2ccccc2c(Br)c1O
CCC(C)(C)C1CCCCC1OC(C)=O (stereo not given)
C=CC(C)(CCC=C(C)C)OC(=O)CC(C)C (stereo not given)
CCc1nccnc1C
CCCCC/C=C\C/C=C\CCCCCCCC(=O)OC
O=C(C=Cc1ccccc1)OCc1ccccc1
CC(C)c1ccc(C=O)cc1
C=CCCCCCCCCC(=O)OCCCC
CC1=CC[C@H](C(C)C)C=C1
C=CC(=O)OCCOC1C2CCC1C1CC=CC12 (stereo not given)
Nc1ccc(N)c(Cl)c1
C1CN(SSN2CCOCC2)CCO1
CCC(C)C=O (stereo not given)
O=Nc1ccc(O)cc1
CCCCCCCCCCCCCCCC[N+](C)(C)CC
Cc1ccc([N+](=O)[O-])cc1S(=O)(=O)O
CC1=CC[C@H]2C[C@@H]1C2(C)C
CCN(Cc1cccc(S(=O)(=O)O)c1)c1ccc(C(=C2C=CC(=[N+](CC)Cc3cccc(S(=O)(=O)[O-])c3)C=C2)c2ccccc2)cc1
